# Reference: PubChem BioAssay (EPA / NIEHS)
# Values joined by “and” are separate entries in the source; they are usually repeats but may differ in a detail not shown here. Identical values can stand only once. Inconclusive results are not listed. A structure can be active in one record and inactive in another. Active and inactive are the calls of the source. How the source made its calls: active means hit-call score of the fitted dose curve at least 0.9, where 1 is the maximum; inconclusive means response in the unintended direction; inactive means score below 0.9.
# Biological target: Bile acid receptor (Homo sapiens) (UniProt Q96RI1)
# Assay: OT_FXR_FXRSRC1_1440: Odyssey Thera (OT) 24-hour HEK293T Protein-Complementation Assay for Farnesoid X receptor/SRC-1 Co-activator (AID 2283384)
# Method: OT_FXR_FXRSRC1_1440 is a cell-based assay that uses HEK293T, a human kidney cell line, with measurements taken at 24 hours after chemical dosing in a 384-well plate.OT_FXR_FXRSRC1_1440 is one of one assay component(s) measured or calculated from the OT_FXR_FXRSRC1_1440 assay. It is designed to make measurements of protein fragment complementation, a form of binding reporter, as detected with fluorescence intensity signals by Protein-fragment Complementation technology.Data from the assay component OT_FXR_FXRSRC1_1440 was analyzed into 1 assay endpoint. This assay endpoint, OT_FXR_FXRSRC1_1440, was analyzed in the positive analysis fitting direction relative to DMSO as the negative control and baseline of activity. Using a type of binding reporter, measures of receptor for gain-of-signal activity can be used to understand the binding at the pathway-level as they relate to the gene NR1H4. Furthermore, this assay endpoint can be referred to as a primary readout, because the performed assay has only produced 1 assay endpoint. To generalize the intended target to other relatable targets, this assay endpoint is annotated to the nuclear receptor intended target family, where the subfamily is non-steroidal.
# Protein-fragment complementation assay, or PCA, is a method for the identification and quantification of protein-protein interactions. In the PCA, the proteins of interest ("bait" and "prey") are each covalently linked to fragments of a third protein (e.g. DHFR, which acts as a "reporter"). Interaction between the bait and the prey proteins brings the fragments of the reporter protein in close proximity to allow them to form a functional reporter protein whose activity can be measured.
# Chain of Bile acid receptor (Homo sapiens) (Q96RI1 whole entry, looked up): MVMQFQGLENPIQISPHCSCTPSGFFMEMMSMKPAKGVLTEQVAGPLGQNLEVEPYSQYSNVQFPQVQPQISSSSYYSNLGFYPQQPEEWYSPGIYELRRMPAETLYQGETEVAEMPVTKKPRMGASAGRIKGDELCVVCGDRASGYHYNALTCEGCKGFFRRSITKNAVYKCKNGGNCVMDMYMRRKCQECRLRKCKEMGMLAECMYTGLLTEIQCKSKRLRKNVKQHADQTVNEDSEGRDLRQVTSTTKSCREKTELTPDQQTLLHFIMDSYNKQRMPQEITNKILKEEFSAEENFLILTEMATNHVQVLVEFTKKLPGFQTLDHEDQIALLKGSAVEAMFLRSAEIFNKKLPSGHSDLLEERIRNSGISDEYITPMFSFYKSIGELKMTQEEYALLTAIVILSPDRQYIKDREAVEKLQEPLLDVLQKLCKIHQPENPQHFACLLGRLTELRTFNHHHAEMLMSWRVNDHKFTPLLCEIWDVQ
Compound,AC50,outcome
Cc1cc2c(cc1C(F)(F)F)N(C(=O)Nc1ccc(Oc3cccnc3C)nc1)CC2,4.55 µM (active),–
O=C=NCCCCCCN=C=O,–,inactive
COc1cc(C(=O)NC2CCN(C)CC2)ccc1Nc1ncc2c(n1)N(C1CCCC1)CC(F)(F)C(=O)N2C,11 µM (active),–
O=C1CCC(C2CCCCC2)CC1,38.4 µM (active),inactive
O=C(OCCCCCCOC(=O)c1ccccc1)c1ccccc1,–,inactive
NCc1cccc(C2CCN(C(=O)c3ccc(C#Cc4ccccc4F)o3)CC2)c1,–,inactive
Cc1ncc(CO)c(CO)c1O,–,inactive
Cc1ccc2oc(CN(Cc3ccccc3)C(=O)Nc3c(F)cc(F)cc3F)c(-c3ccc(Cl)cc3)c2c1,–,inactive
Cc1c2ccccc2c(C)c2c1ccc1ccccc12,–,inactive
O=C(O)Cn1c(=O)n(Cc2ccc(Br)cc2F)c(=O)c2ccc(Cl)cc21,–,inactive
Clc1cc(Cl)c2c(c1)N=C1CCCCCN1C2,–,inactive
CCCC(=O)OCCC(C)C,–,inactive
CC[C@H](NC(=O)c1cc(F)ccc1NS(=O)(=O)c1cccc2cccnc12)c1ccccc1,–,inactive
CCN(CC)C(=O)c1cc(S(=O)(=O)Cc2ccccc2)c(N2CCC(c3ccccc3)CC2)cc1N(CC)CCN(C)C,4.38 µM (active),–
OC12N=C(c3ccccc3)SC1Cc1cc(Cl)ccc12 (stereo not given),31.4 µM (active),–
CC1=CC(=O)/C(=C(/C)O)C(=O)O1,–,inactive
CN1C(=O)N(c2ccccc2Br)Cc2cnc(Nc3ccc4c(c3)OCC(CO)O4)nc21 (stereo not given),0.54 µM (active),–
CC(C)(C)c1cc(/C=C2\SC(N)=NC2=O)cc(C(C)(C)C)c1O,50 µM (active),–
CCN(Cc1cccnc1)C(=O)c1cccc(Cl)c1[C@]1(C)C(=O)N(Cc2ccc(OC)cc2OC)c2ccc(Cl)cc21,0.59 µM (active),–

Compound,AC50,outcome
CCCOC(=O)c1cc(O)c(O)c(O)c1,–,inactive
CN(C[C@@H](CC[N+]12CCC(C3CCCCC3)(CC1)CC2)c1ccc(Cl)c(Cl)c1)C(=O)c1cc(C(F)(F)F)cc(C(F)(F)F)c1,78.1 µM (active),–
CCOC(=O)O[C@H](C)OC(=O)c1ccc2c(c1)cc(C(=O)NC1CCN(C(C)C)CC1)n2Cc1cc(-c2ccc(Cl)s2)on1,74.9 µM (active),–
O=C(O)Cc1cc(I)c(Oc2ccc(O)c(I)c2)c(I)c1,28.6 µM (active) and 29 µM (active) and 23.8 µM (active),–
O=CCCCC=O,–,inactive
CC1(C)NC(=O)N(c2ccc([N+](=O)[O-])c(C(F)(F)F)c2)C1=O,–,inactive
c1ccc(C[n+]2cccc3ccccc32)cc1,–,inactive
O=C(O)c1ccccc1C(=O)OCc1ccccc1,–,inactive
OCCO,–,inactive
Cc1oc2c(NC(=O)c3c(Cl)cccc3Cl)cccc2c1C(C)(C)O,13.5 µM (active),–
c1ccc2ccccc2c1,–,inactive
Oc1ccccc1,–,inactive
CCCCOC(=O)CC(CC(=O)OCCCC)(OC(C)=O)C(=O)OCCCC,–,inactive
C[C@]12CC[C@@H]3c4ccc(O)cc4CC[C@H]3[C@@H]1CCC2=O,22.6 µM (active) and 35.9 µM (active) and 30 µM (active),inactive
CCCCCCCCOc1ccc(C(=O)c2ccccc2)c(O)c1,–,inactive
COc1cccc([C@H](O)C2CCN(CCc3ccc(F)cc3)CC2)c1OC,–,inactive
O=C(O)c1ccccc1-n1cc(C(=O)O)c(=O)c2cc(Nc3c(F)cc(F)cc3Cl)c(Cl)cc21,–,inactive
CCCCOC(=O)c1ccc(O)cc1,14.6 µM (active) and 16 µM (active),–
O=C(Nc1ccc(Cl)cc1)Nc1ccc(Cl)c(Cl)c1,–,inactive
